Results filed as inconclusive are left out. Entries that show only a call come without a potency. Unmarked numbers belong to inactive results. Active and inactive are the calls of the source. Unless noted, calls follow the shape of the dose curve; as a rule, active = well fitted activation curve with a large enough effect in the repeat runs; inconclusive = weak or mixed curves; inactive = no such curve, though single readings can be large or run the other way.
Assay: qHTS assay for small molecule agonists of the p53 signaling pathway (AID 651631; calls by dose curve)
Details: HCT-116 p53RE-bla reporter, beta-lactamase FRET ratio, 16 h; series mostly up to 73.3 µM
Summary of the method: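 Testing took place in human colorectal HCT-116 cells with stable p53RE-driven beta-lactamase. After 16 h of compound exposure at 37 °C, a FRET substrate was added and fluorescence recorded 2 h later.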
Also: nearly all actives have a fitted effect of over 15% in size.
Potency is read from the fitted curve at half-maximal effect.

Compound | Potency | activation
Cc1cc(NS(=O)(=O)c2ccc(N)cc2)nc(C)n1 | inactive | 
CN(C)C(=O)NC1(c2ccccc2)CCN(CCC[C@]2(c3ccc(Cl)c(Cl)c3)CCCN(C(=O)c3ccccc3)C2)CC1 | inactive | 
O=C(O)C(=O)Cc1c[nH]c2ccccc12 | inactive | 
CCCCNc1cc(C(=O)O)cc(S(N)(=O)=O)c1Oc1ccccc1 | inactive | 
NC(Cc1ccc(F)cc1)C(=O)O (stereo not given) |  | -4.8% [at 8.3 µM]
CCCCOc1cc(C(=O)NCCN(CC)CC)c2ccccc2n1 | inactive | 
C[C@]12C(=O)OC(=O)[C@H]1[C@H]1C=C[C@@H]2C1 | inactive | 
CCCCc1ccc2nc(NC(=O)OC)[nH]c2c1 | 50.7 nM (active) | 
CCC1(C)NC(=O)NC1=O (stereo not given) | inactive | 
OCC(CBr)(CBr)CBr | inactive | 
NNS(=O)(=O)c1ccc(Oc2ccc(S(=O)(=O)NN)cc2)cc1 | inactive | 
C=CCCC=C | inactive | 
COc1cc(N)c(Cl)cc1C(=O)NC1CCN(Cc2ccccc2)CC1 | inactive | 
CCOC(=O)C1CC(=O)C(=C(O)C2CC2)C(=O)C1 (stereo not given) | inactive | 
OCCN(CCO)c1ccccc1 | inactive | 
CC(CNC1CCCCC1)OC(=O)c1ccccc1 (stereo not given) | inactive | 
C[C@@H](N)C(=O)O | inactive | 
ICCc1ccccc1 | inactive | 

Compound | Potency | activation
Cc1cccc(C)c1NC(=O)CN1CCCCCC1 | inactive | 
O=S(=O)(O)C(F)(F)F | inactive | 
CCOC(=O)NCCC[Si](OCC)(OCC)OCC | inactive | 
CCN(CC)CCNC(=O)COc1ccc(Cl)cc1 | inactive | 
CCCN(CCC)C(=O)C(CCC(=O)O)NC(=O)c1ccccc1 (stereo not given) | inactive | 
Cc1ccc([N+](=O)[O-])cc1Cl | inactive | 
CCC(=O)O[C@]1(C(=O)SCF)[C@H](C)C[C@H]2[C@@H]3C[C@H](F)C4=CC(=O)C=C[C@]4(C)[C@@]3(F)[C@@H](O)C[C@@]21C | inactive | 
CCCCNCCCC | inactive | 
CC(=O)Nc1ccc(C)c(Cl)c1 | inactive | 
NCCCN1CCN(CCCN)CC1 | inactive | 
O=c1[nH]cnc2c1ncn2[C@@H]1O[C@H](CO)[C@@H](O)[C@H]1O | inactive | 
FC(F)(F)C(F)(F)C(F)(F)C(F)(F)C(F)(F)C(F)(F)C(F)(F)C(F)(F)Br | inactive | 
C=CCCCCCCCCO | inactive | 
O=C(C(Cl)Cl)N1CCOC12CCCCC2 | inactive | 
CC1(C)S[C@@H]2[C@H](NC(=O)C(C(=O)O)c3ccccc3)C(=O)N2[C@H]1C(=O)O (stereo not given in full) | inactive | 
CCCCCCCCCC#N | inactive | 
CCc1nnc(NS(=O)(=O)c2ccc(N)cc2)s1 | inactive | 

Assay: qHTS assay for small molecules that induce genotoxicity in human embryonic kidney cells expressing luciferase-tagged ATAD5 (AID 651632)
Details: HEK293T ATAD5-luciferase induction, 16 h; series mostly up to 83.3 µM
Summary of the method: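 Genotoxicity read-out via ATAD5-luciferase: HEK293T cells, 16 hr compound incubation at 37C, Amplite detection.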

Compound | Potency | activation
Cc1cc(NS(=O)(=O)c2ccc(N)cc2)nc(C)n1 | inactive | 
CN(C)C(=O)NC1(c2ccccc2)CCN(CCC[C@]2(c3ccc(Cl)c(Cl)c3)CCCN(C(=O)c3ccccc3)C2)CC1 | inactive | 
O=C(O)C(=O)Cc1c[nH]c2ccccc12 | inactive | 
CCCCNc1cc(C(=O)O)cc(S(N)(=O)=O)c1Oc1ccccc1 | inactive | 
NC(Cc1ccc(F)cc1)C(=O)O (stereo not given) |  | 3.53% [at 8.08 µM]
CCCCOc1cc(C(=O)NCCN(CC)CC)c2ccccc2n1 | inactive | 
C[C@]12C(=O)OC(=O)[C@H]1[C@H]1C=C[C@@H]2C1 | inactive | 
CCCCc1ccc2nc(NC(=O)OC)[nH]c2c1 | 804 nM (active) | 
CCC1(C)NC(=O)NC1=O (stereo not given) | inactive | 
OCC(CBr)(CBr)CBr | inactive | 
NNS(=O)(=O)c1ccc(Oc2ccc(S(=O)(=O)NN)cc2)cc1 | inactive | 
C=CCCC=C | inactive | 
COc1cc(N)c(Cl)cc1C(=O)NC1CCN(Cc2ccccc2)CC1 | inactive | 
CCOC(=O)C1CC(=O)C(=C(O)C2CC2)C(=O)C1 (stereo not given) | inactive | 
OCCN(CCO)c1ccccc1 | inactive | 
CC(CNC1CCCCC1)OC(=O)c1ccccc1 (stereo not given) | inactive | 
C[C@@H](N)C(=O)O | inactive | 
ICCc1ccccc1 | inactive | 

Compound | Potency | activation
Cc1cccc(C)c1NC(=O)CN1CCCCCC1 | inactive | 
O=S(=O)(O)C(F)(F)F | inactive | 
CCOC(=O)NCCC[Si](OCC)(OCC)OCC | inactive | 
CCN(CC)CCNC(=O)COc1ccc(Cl)cc1 | inactive | 
CCCN(CCC)C(=O)C(CCC(=O)O)NC(=O)c1ccccc1 (stereo not given) | inactive | 
Cc1ccc([N+](=O)[O-])cc1Cl | inactive | 
CCC(=O)O[C@]1(C(=O)SCF)[C@H](C)C[C@H]2[C@@H]3C[C@H](F)C4=CC(=O)C=C[C@]4(C)[C@@]3(F)[C@@H](O)C[C@@]21C | inactive | 
CCCCNCCCC | inactive | 
CC(=O)Nc1ccc(C)c(Cl)c1 | inactive | 
NCCCN1CCN(CCCN)CC1 | inactive | 
O=c1[nH]cnc2c1ncn2[C@@H]1O[C@H](CO)[C@@H](O)[C@H]1O | inactive | 
FC(F)(F)C(F)(F)C(F)(F)C(F)(F)C(F)(F)C(F)(F)C(F)(F)C(F)(F)Br | inactive | 
C=CCCCCCCCCO | inactive | 
O=C(C(Cl)Cl)N1CCOC12CCCCC2 | inactive | 
CC1(C)S[C@@H]2[C@H](NC(=O)C(C(=O)O)c3ccccc3)C(=O)N2[C@H]1C(=O)O (stereo not given in full) | inactive | 
CCCCCCCCCC#N | inactive | 
CCc1nnc(NS(=O)(=O)c2ccc(N)cc2)s1 | inactive | 
